This is a sample that favours compounds with a hit; in the whole collection about 5.5% have one here.
BCR signal inh: chronic active BCR signaling inhibition; hit rate 0.05% among 340,000; ABC-DLBCL IkBa-CBG/CBR reporter, luminescence ratio, 4 h; Potency, µM (highest dose often 46.1 µM), without a hit: at the highest dose activity change, negative = inhibition, most hits filed as inhibitors; active means well fitted inhibition curve with a large enough effect in the signal ratio, with a control signal flat, not every such curve was filed as active; inconclusive means small, poorly fitted or top-dose-only effect, or effect the other way, or a change in a side signal; the % refers to the signal ratio;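 further: plate controls were basal doxycycline-induced cells for no effect and cells given 10 µM MG132 for full effect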
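TMD8 human ABC-DLBCL cells with doxycycline-inducible IκBα–green luciferase fusion and unfused red luciferase, in 0.5% FBS medium; compounds up to 46 uM, 4 h at 37C. Green/red luminescence ratio, filter-overlap corrected, fitted to concentration-response curves.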
uPA generation: blocks generation of uPA at the cell surface | cell surface uPA generation assay, qHTS | Potency, µM (series often up to 38.3 µM), inactives show top-dose activity change, negative = inhibition, actives largely listed as inhibitors | hit rate 0.31% among 330,000 | AID 540303; active means well fitted inhibition curve with a large enough effect; inconclusive means small, poorly fitted or top-dose-only effect; inactive means no such curve, though single readings can be large or run the other way; tested in mouse RAW 264.7 cells; further: on the % scale 0 is the no-effect control and ±100 the full control effect; nearly all actives have a fitted effect of over 55% in size
a7 integrin act: activators of alpha7 integrin expression for muscular dystrophy. alpha7betagal myoblasts, beta-gal FDG fluorescence, 48 h. Potency, µM (series often up to 38.3 µM), inactives show at the highest dose activation, hits mostly activators. hit rate 0.064% among 350,000;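 further: 100% = response of the positive control SU9516; nearly all actives have a fitted effect of over 60% in size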
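alpha7betagal+/- myoblasts (passage 13, 250/well) treated 48 h at 37C with compounds at 1:260 dilution of DMSO stock. Lysed, then beta-galactosidase activity read as FDG fluorescence (ex 480/em 540) after 30 min, with pre-read for autofluorescence.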
Gal4-VP16 FLuc: counter-screen for ROR gamma inhibitors: Gal4-VP16 reporter. hit rate 3.5% among 310,000. AID 2546. Potency, µM (doses to about 53.6 µM), for the others: at the top dose activity, negative = inhibition, most hits filed as inhibitors. Drosophila S2 Gal4-VP16 UAS-luciferase, luminescence, 20 h;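 further: Gal4-VP16 expression switched on by copper sulfate through the metallothionein promoter; on the % scale 0 is the no-effect control and ±100 the full control effect; nearly all actives have a fitted effect of over 50% in size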
Mito fusion act: inhibitors of mitochondrial division or activators of mitochondrial fusion. S. cerevisiae fusion-defective mutant growth rescue, CellTiterGlo 48 h. Potency, µM (top dose mostly 46.1 µM), for inactives: top-dose growth rescue (activation), usual class: activators. hit rate 0.23% among 320,000. AID 485298; further: % of control where 0% means no effect; nearly all actives have a fitted effect of over 45% in size
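Compounds are tested for their ability to restore growth of mitochondrial fusion-defective yeast strains at non-permissive 37C in YPEG medium over 48 hours. Viability is quantified by luciferase luminescence.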
RORgamma inh: blocks mouse ROR gamma transcriptional activity. P51450. Drosophila S2 Gal4-RORgamma UAS-luciferase reporter, 20 h. Potency, µM (titrated, usually from 53.6 µM), without a hit: at the top dose activity change, negative = inhibition, most hits filed as inhibitors. hit rate 5.4% among 310,000. AID 2551; further: on the % scale 0 is the no-effect control and ±100 the full control effect; nearly all actives have a fitted effect of over 60% in size
Target sequence (P51450 whole entry, looked up, the tested form may be a part): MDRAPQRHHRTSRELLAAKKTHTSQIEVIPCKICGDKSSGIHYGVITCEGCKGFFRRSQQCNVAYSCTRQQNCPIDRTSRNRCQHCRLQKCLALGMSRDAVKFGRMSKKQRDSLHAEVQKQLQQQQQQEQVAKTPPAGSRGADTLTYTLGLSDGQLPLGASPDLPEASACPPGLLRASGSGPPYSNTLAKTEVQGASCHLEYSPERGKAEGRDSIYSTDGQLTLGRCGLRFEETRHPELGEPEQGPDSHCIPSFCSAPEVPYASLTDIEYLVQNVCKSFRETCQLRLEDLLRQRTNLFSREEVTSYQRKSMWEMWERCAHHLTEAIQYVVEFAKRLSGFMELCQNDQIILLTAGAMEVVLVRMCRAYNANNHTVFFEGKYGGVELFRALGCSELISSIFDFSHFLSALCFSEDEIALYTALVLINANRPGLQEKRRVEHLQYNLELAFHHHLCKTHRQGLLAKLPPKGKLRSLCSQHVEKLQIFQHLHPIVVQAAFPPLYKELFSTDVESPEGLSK
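A Gal4/UAS one-hybrid system in insect cells: metallothionein-promoter Gal4–ROR gamma fusion plus Photinus luciferase reporter. Copper sulfate 700 uM final, 20 hr ambient incubation, luminescent detection after 10 min with reagent.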
* = called active by the depositor; ? = inconclusive; . = no result shown; [ ] = remark or other dose. Unless noted, the call rests on the fitted dose curve; in most records, active means well fitted curve in the direction sought with a large enough effect; inconclusive means small, poorly fitted or top-dose-only effect, or another doubt; inactive means no such curve, though single readings can be large; an effect the other way counts as inactive or inconclusive. Potency means the concentration at half of the fitted maximal effect.

SMILES	BCR signal inh	uPA generation	a7 integrin act	Gal4-VP16 FLuc	Mito fusion act	RORgamma inh
CN(C)S(=O)(=O)c1cc(NC2CC(=O)N(c3ccc(F)cc3)C2=O)ccc1Cl (stereo unspecified)	0%	-6%	-20%	-2%	-3%	34%
COC(=O)c1ccc(C(NC(=O)OCc2ccccc2)/C(=C/[C@@H](C)C(=O)NCc2cc(C)on2)c2cccnc2)cc1 (stereo partly specified)	.	.	.	-2%	.	17%
COCCNC(=O)c1ccc2c3n(nc2c1)-c1ccc(Cl)cc1CO3	?	10µM*	-18%	-29%	31%	-38%
CNC(=S)NNC(=O)c1cccc(C(F)(F)F)c1	-13%	.	-1%	-6%[0.365 µM]	-2%	11µM*
Cn1cc(C(=O)c2ccc(Cl)cc2Cl)cc1C(=O)N/N=C(\N)COc1ccc(Cl)cc1Cl	-8%	-13%	-50%	4µM*	-1%	1.4µM*
N#CCC(=O)N/N=C/c1c2ccccc2cc2ccccc12	?	-29%	-35%	?	-3%	11µM*
CC[C@H](C)[C@H](N)C(=O)N[C@@H](CCCCN)C(=O)N[C@H](C(=O)N[C@@H](C)C(=O)N[C@H](C(=O)O)C(C)C)C(C)C	.	.	.	-16%	.	-3%
Cc1cc(C(=O)Nc2cnc3ccccc3c2)ccc1[N+](=O)[O-]	?	0%	0%	6%	1%	20%
Cc1ccc(-c2nc(-c3cccnc3)no2)cc1	.	-6%	2%	?	-3%	?
N#C/C(=N\Nc1cccc2ccccc12)c1nnc2n1CCCCC2	?	0%	36%	3.2µM*	-1%	?
COc1ccc(C2=CC(c3cc(OC)c(OC)c(OC)c3)NC(=S)N2)cc1 (stereo unspecified)	?	-3%	-8%	?	-1%	13µM*
CC(C)c1ccc(NC(=S)NC2CCCCCC2)cc1	6%	-3%	17%	16µM*	-1%	2.2µM*
Cc1cc(C)n(-c2nnc(C)c(=O)[nH]2)n1	-1%	2%	19%[7.66 µM]	-10%	-1%	16µM*
Cc1cc(C)cc(NC(=S)NCc2ccncc2)c1	7%	-1%	-21%	-8%	-5%	?
O=C(NCc1ccccn1)C(=O)NCC1OCCN1S(=O)(=O)c1ccc(Br)cc1 (stereo unspecified)	0%	6%	5%	25µM*	-1%	34%
CN(c1ccccc1)S(=O)(=O)c1ccc(Cl)c(C(=O)Nc2ccncc2)c1	-1%	?	-48%	.	8%	.
Fc1ccccc1COc1ccccc1/C=N/Nc1nc(N2CCCC2)nc(N2CCCC2)n1	-2%	2%	-11%	13µM*	0%	6.3µM*
CCCc1ccc(-c2cc(C(=O)N3CCN(c4ccccn4)CC3)c3ccccc3n2)cc1	2%	7.1µM*	11%	14µM*	0%	11µM*
CC(C)c1ccc(NC(=O)CN2C(=O)c3cccc4cccc2c34)cc1	13%	.	.	.	3%	.
C=CCSc1nsc(NC(=O)Nc2ccc(F)cc2)n1	?	-18%	-66%	3.5µM*	-18%	?
Cc1ccnc(NC(=S)NC(=O)/C=C/c2ccco2)c1	?	-19%	-15%	1.8µM*	4%	7.1µM*
O=C1/C(=C\c2cc(Br)cc(Br)c2O)SC(=S)N1Cc1ccccc1	-2%	8%	-61%	?	-24%	13µM*
CCOC(=O)c1ccc(CN(Cc2ccc(F)cc2)S(=O)(=O)c2cc(C(=O)Nc3ccccc3CC)ccc2F)cc1	8%	.	.	.	.	.
Cc1nn(CC2CCCCC2)c(N)c1-c1ccccc1	21%	-4%	-12%	11µM*	6%	?
Cc1ccc(/C=N/NC(=O)C(=O)N/N=C/c2ccc(C)o2)o1	12%	-1%	?	-1%	5%	-2%
SMILES	BCR signal inh	uPA generation	a7 integrin act	Gal4-VP16 FLuc	Mito fusion act	RORgamma inh
CCNC(=S)Nc1cc(OC)c(NC(=O)c2ccco2)cc1OC	?	-3%	-21%	-10%	-3%	13µM*
O=C(Nc1cccc(Cl)c1)NC1CC2CCC(C1)N2Cc1cccs1 (stereo unspecified)	?	10%	-4%	-4%	-5%	?
C=CCNC(=S)N/N=C(\C)c1ccc(OC)cc1	?	-2%	0%	1.1µM*	-9%	0.71µM*
CC(C)(C)C(=O)N(Cc1nc2ccccc2c(=O)[nH]1)Cc1cccs1	-1%	0%	4%	-6%	8%	?
COc1c(O)cc2c(-c3ccccc3)cc(=O)oc2c1OC	.	.	.	3%	.	?
C[C@@H]1C=CCC(=O)OC[C@H](C)C(=O)OC[C@H]2O[C@H]1C=C[C@H]2O	.	.	.	-6%[10 µM]	.	-14%[10 µM]
CN(C)C(=O)N(CCCN1CCOCC1)Cc1cccc2ccccc12	-18%	-7%	-13%	-3%	2%	20%
O=[N+]([O-])c1cc(-c2csc(NC(CO)c3nc4ccccc4n3CCOCCO)n2)ccc1Cl (stereo unspecified)	.	-24%	-17%	.	.	.
COc1cc(C(=O)NCC(=O)Nc2ccc(F)c(F)c2)ccc1OCC(=O)N1CCOCC1	-13%	-1%	-10%	.	-4%	.
Cc1ccc(Sc2c([N+](=O)[O-])c(=O)n(C)c3ccccc23)cc1	?	?	7%	7.1µM*	1%	11µM*
O=C(CSc1nc2ccccc2s1)N/N=C/c1cc([N+](=O)[O-])ccc1O	?	-3%	-4%	?	-1%	5µM*
O=C(Nc1cccnc1Cl)c1ccc(Cl)cc1	3%	1%	35%	17%	3%	7%
CCOC(=O)c1c(SCC(=O)Nc2nc3ccc(C)cc3s2)nc(=O)[nH]c1C	-6%	.	.	.	.	.
Cc1[nH]n(-c2ccccc2)c(=O)c1N=Nc1nccs1	?	.	-23%	5.6µM*	-2%	5.6µM*
Cc1cccc(NC(=S)NNC(=O)c2csc(C)c2)c1	?	1%	15%	?	10%	5µM*
O=C(/C=C/c1ccc([N+](=O)[O-])cc1)NCc1cccnc1	-1%	-1%	16%	20%	-3%	19%
O=C(N/N=C/c1cc(Br)ccc1O)c1ccncc1	-4%	-16%	0%	?	5%	6.3µM*
CCCCNC(=S)NCc1ccc2c(c1)cc(C)n2C	?	4%	-33%	?	2%	11µM*
CN(C)C(=O)c1ccc(-c2cncnc2Nc2ccc(F)cc2)cc1	.	.	.	-6%	.	35%
Cc1[nH]c2ccccc2c1C(=O)CCl	?	8.9µM*	-6%	11µM*	-18%	13µM*
O=C1C(Nc2ccc(O)cc2)=C/C(=N/S(=O)(=O)c2cccs2)c2ccccc21	?	-17%	-66%	13µM*	-26%	11µM*
O=C(COc1cccc2ccccc12)Nc1nc2ccccc2[nH]1	?	-2%	-21%	11µM*	13%	10µM*

Source: PubChem BioAssay
